The values below are quoted from earlier work in PubChem BioAssay AID977611.

A word on the Kd: it is a measure of binding affinity in units of concentration.

The series can be described thus: PubChem AID 977611. As to conditions: PDB protein-ligand complexes, literature Kd.

About 3,900 (100%) of roughly 3,900 compounds were called active. The limit is not given here; nearly all actives have Kd up to about 4200 µM. The set was probably picked from earlier hits. The list shows a part of the results. *1 amine or outer side, *2 acyl side, *3 side chain or, on linkers, in order; H or OH if unused. Where a SMILES comes first, the peptide text is derived from it. Non-standard residues stand in square brackets, D forms with d. Square brackets hold non-standard residues; d marks the D form. Residues, ends and D or L forms follow the SMILES beside them. Bridges are numbered along the chain shown (N, C = ends). Peptide text beside a SMILES is read from it. [ ]: non-standard residue; d: D form. * marks the point of attachment. X1 = C[C@@](/C=C/CC=[*:3])(N[*:1])C(=O)[*:2]; Orn(CH(NH2)2) = NC(N)NCCC[C@H](N)C(=O)O; Benzoyl(4-Br) = O=C(c1ccc(Br)cc1)*; Benzoyl(4-F) = O=C(c1ccc(F)cc1)*; S5 = C=CCCC[C@](C)(N)C(=O)O; ΔPro = O=C(O)[C@@H]1C=CCN1

In the case of `CO/N=C(\C(=O)N[C@@H]1C(=O)N2C(C(=O)O)=C(COC(N)=O)CS[C@H]12)c1ccco1`, the Kd (protein: PA4794, PDB entry 4kov) is 177 µM (active). Regarding `CO/N=C(\C(=O)N[C@@H]1C(=O)N2C(C(=O)O)=C(COC(C)=O)CS[C@H]12)c1csc(N)n1`, the dissociation constant (Kd) (protein: PA4794, PDB entry 4kot) was 3.5 µM (active). For the compound `Cc1oc2ccc(NS(=O)(=O)c3ccc(Cl)cc3)cc2c1C(=O)O`, the equilibrium dissociation constant (Kd) (protein: Non-structural protein 5, PDB entry 3vws) was 225 µM (active). With `CC[C@H](C)[C@H](NC(=O)[C@H](CCCCNC(=O)c1ccc(Br)cc1)NC(=O)[C@H](CO)NC(=O)[C@@H](NC(=O)[C@@H]1CCCN1C(=O)[C@@H](N)Cc1c[nH]c2ccccc12)[C@@H](C)O)C(=O)O` (H-WPTSK(Benzoyl(4-Br))I-OH), the equilibrium dissociation constant (Kd) (protein: Golgi-associated PDZ and coiled-coil motif-containing protein CAL PDZ (CALP) domain, PDB entry 4nmv) was 11.1 µM (active). With H-WPK(Ac)SII-OH, the Kd (protein: Golgi-associated PDZ and coiled-coil motif-containing protein CAL PDZ (CALP) domain, PDB entry 4nmp) is 91.9 µM (active). Regarding `CC[C@H](C)[C@H](NC(=O)[C@H](CCCCNC(=O)c1ccc(F)cc1)NC(=O)[C@H](CO)NC(=O)[C@@H](NC(=O)[C@@H]1CCCN1C(=O)[C@@H](N)Cc1c[nH]c2ccccc12)[C@@H](C)O)C(=O)O` (H-WPTSK(Benzoyl(4-F))I-OH), the Kd (protein: Golgi-associated PDZ and coiled-coil motif-containing protein CAL PDZ (CALP) domain, PDB entry 4nms) was 11.4 µM (active). For `CN1CC/C=C/CCCCCCC(=O)Cc2c(Cl)c(O)cc(O)c2C1=O`, the equilibrium dissociation constant (Kd) (protein: Hsp90 N-terminal domain, PDB entry 4ce1) was 41.8 µM (active). In the case of `CN1CCC/C=C\CCCC(=O)Cc2c(Cl)c(O)cc(O)c2C1=O`, under “protein: Hsp90 N-terminal domain, PDB entry 4ce3”, the Kd was 110 µM (active).

For the compound `CN1CC/C=C/CCCCCC(=O)Cc2c(Cl)c(O)cc(O)c2C1=O`, the equilibrium dissociation constant (Kd) (protein: Hsp90 N-terminal domain, PDB entry 4ce2) is 144 µM (active). On to `O=c1cc(-c2ccc(O)cc2)oc2ccccc12`, for which the Kd (protein: Tankyrase-2, PDB entry 4kzq) is 0.788 µM (active). In the case of `CC[C@H](C)[C@H](NC(=O)[C@@H]1CCCN1C(=O)CNC(=O)[C@H](CC(N)=O)NC(=O)[C@@H]1CCCN1C(=O)[C@H](CO)NC(=O)[C@H](Cc1ccccc1)NC(=O)[C@H](CC(C)C)NC(=O)[C@H](Cc1ccc(O)cc1)NC(=O)[C@@H](N)CC(N)=O)C(=O)N[C@@H](C)C(=O)N[C@@H](CCCNC(N)N)C(=O)N[C@@H](C)C(=O)N[C@@H](Cc1c[nH]c2ccccc12)C(=O)O` (H-NYLFSPNGPIA[Orn(CH(NH2)2)]AW-OH), the equilibrium dissociation constant (Kd) (protein: Ephrin type-B receptor 4, PDB entry 2bba) is 0.07 µM (active). In the case of `CC[C@H](C)[C@H](N)C(=O)N[C@H](C(=O)NCC(=O)NCC(=O)N[C@@H](Cc1ccc(O)cc1)C(=O)N1CCC[C@H]1C(=O)N[C@@H](Cc1c[nH]c2ccccc12)C(=O)N[C@@H](Cc1c[nH]c2ccccc12)C(=O)N[C@@H](CCSC)C(=O)O)C(C)C` (H-IVGGYPWWM-OH), the Kd (protein: Hepatocyte growth factor HGF-Beta V495, PDB entry 4o3t) was 43 µM (active). For the compound `CC(C)C[C@H](NC(=O)[C@@H]1CCCN1C(=O)[C@H](CO)NC(=O)[C@H](Cc1ccc(O)cc1)NC(=O)[C@@H](NC(=O)[C@H](Cc1c[nH]c2ccccc12)NC(=O)[C@H](CO)NC(=O)[C@H](CCCNC(N)N)NC(=O)[C@H](CCC(=O)O)NC(=O)[C@H](CC(=O)O)NC(=O)[C@@H](NC(=O)[C@@H]1C=CCN1C(=O)[C@H](Cc1ccccc1)NC(=O)[C@@H](N)Cc1ccc(O)cc1)[C@@H](C)O)C(C)C)C(=O)N[C@@H](Cc1c[nH]cn1)C(=O)O` (H-YF[ΔPro]TDE[Orn(CH(NH2)2)]SWVYSPLH-OH), where the note is “protein: clathrin adaptor AP-2 complex subunit beta-1, PDB entry 3h1z”, the Kd was 22 µM (active). As to `CC(C)C[C@H](NC(=O)[C@H](Cc1ccc(O)cc1)NC(=O)[C@H](CO)NC(=O)CNC(=O)[C@H](Cc1ccc(O)cc1)NC(=O)[C@@H]1CCCN1C(=O)[C@H](Cc1ccc(O)cc1)NC(=O)[C@H](Cc1c[nH]c2ccccc12)NC(=O)[C@@H](NC(=O)[C@@H](N)CCCNC(N)N)C(C)C)C(=O)N[C@H](C(=O)N[C@@H](C)C(=O)N[C@@H](CO)C(=O)NCC(=O)N[C@@H](CO)C(=O)O)[C@@H](C)O` (H-[Orn(CH(NH2)2)]VWYPYGSYLTASGS-OH), for the setting “protein: Concanavalin A(ConA), PDB entry 1jyc”, the Kd was 46 µM (active).

For the compound `CC[C@H](C)[C@H](NC(=O)[C@@H]1CCCN1C(=O)CNC(=O)[C@H](C)N)C(=O)N[C@@H](CO)C(=O)N[C@@H](CC(C)C)C(=O)N[C@@H](CC(N)=O)C(=O)N[C@@H](Cc1c[nH]c2ccccc12)C(=O)N[C@@H](Cc1ccccc1)C(=O)N[C@@H](CCC(=O)O)C(=O)N[C@@H](CCC(=O)O)C(=O)N[C@@H](CC(C)C)C(=O)N[C@@H](CO)C(=O)N[C@@H](C)C=O` (H-AGPISLNWFEELSA-aldehyde), where the note is “protein: Partner and localizer of BRCA2, PDB entry 3eu7”, the Kd is 0.66 µM (active). Consider `CC[C@H](C)[C@@H]1NC(=O)[C@@](C)(NC(=O)[C@H](CCC(N)=O)NC(=O)[C@@H]2CCCN2C(=O)[C@H](Cc2c[nH]c3ccccc23)NC(=O)[C@@H](N)CCCNC(N)N)CCC/C=C\C/C=C/[C@@](C)(C(=O)N[C@@H](Cc2c[nH]cn2)C(=O)N[C@H](C(=O)N[C@@H](CCCNC(N)N)C(=O)N[C@@H](CCCNC(N)N)C(=O)N[C@H](C(=O)N[C@@H](Cc2c[nH]c3ccccc23)C(=O)O)C(C)C)C(C)C)NC(=O)[C@H](CC(=O)O)NC(=O)[C@H](CC(C)C)NC1=O` (H-[Orn(CH(NH2)2)]WPQ[S5]ILD[X1]HV[Orn(CH(NH2)2)][Orn(CH(NH2)2)]VW-OH; staple (Z) 5-9), for which the Kd (protein: Catenin beta-1, PDB entry 4djs) was 0.013 µM (active).
